EBNA-1 inhibitor – blocks EBNA-1 binding to DNA; AID 1950; inhibition, % at 14.8 µM; 0.34% of 300,000 active; EBNA-1 DNA binding, fluorescence polarization; in the data active = inhibition above about 28%
PP1 counter – blocks human PP1-alpha phosphatase, a PP5 counter-screen | P62136 | purified PP1alpha, OMFP fluorescence | inhibition, % at 6.7 µM | 0.9% of 320,000 active;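 active = inhibition above the mean inhibition of all tested compounds plus 3 SD, computed separately for each screening campaign, cut at about 15% in these data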
bovine MsrA act – activates bovine MsrA enzyme; purified bovine MsrA, absorbance read-out; activation, % at 10.6 µM; 0.3% of 360,000 active; in the data active = activation above about 7.5%;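 note: 0% = vehicle and 100% = reference activator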
ZTA DNA inh – counter-screen for EBNA-1 inhibitors: inhibitors of Epstein-Barr virus ZTA | P03206 | ZTA-DNA binding, fluorescence polarization | inhibition, % at 11 µM | 0.15% of 320,000 active | AID 2234; in the data active = inhibition above about 33%
MsrA inh – inhibits bovine methionine sulfoxide reductase A; purified bovine MsrA, absorbance read-out; inhibition, % at 15.5 µM; 0.75% of 360,000 active; in the data active = inhibition above about 4.5%;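 note: 0% = vehicle wells with enzyme and 100% = reference inhibitor wells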
PP5 primary – inhibitors of human protein phosphatase 5 (PP5) | purified PP5c, OMFP substrate fluorescence | inhibition, % at 6.7 µM | 0.18% of 320,000 active;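 active = inhibition above the campaign's mean inhibition across all tested compounds plus 3 SD, cut at about 9.5% in these data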;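 note: 0% = DMSO only and 100% = 100 µM cantharidin control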
Target sequence (P53041 whole entry, looked up): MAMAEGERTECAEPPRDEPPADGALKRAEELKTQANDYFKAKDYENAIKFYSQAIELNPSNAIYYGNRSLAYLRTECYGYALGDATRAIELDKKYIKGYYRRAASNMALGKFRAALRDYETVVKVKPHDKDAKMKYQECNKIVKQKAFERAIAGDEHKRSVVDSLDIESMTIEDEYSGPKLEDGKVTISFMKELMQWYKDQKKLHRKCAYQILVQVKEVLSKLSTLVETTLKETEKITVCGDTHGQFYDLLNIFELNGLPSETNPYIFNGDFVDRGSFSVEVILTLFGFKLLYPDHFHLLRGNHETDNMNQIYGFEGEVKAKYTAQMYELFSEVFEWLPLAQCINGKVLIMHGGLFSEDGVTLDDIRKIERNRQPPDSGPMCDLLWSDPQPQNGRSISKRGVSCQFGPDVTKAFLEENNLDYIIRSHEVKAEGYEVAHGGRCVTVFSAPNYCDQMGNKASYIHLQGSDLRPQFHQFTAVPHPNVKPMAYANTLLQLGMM
PP1 inh confirm – human PP1 phosphatase inhibition, confirmation; shares compounds with PP1 counter; purified PP1alpha, OMFP substrate fluorescence; inhibition, % at 6.7 µM; 52% of 1,900 active; AID 2358;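 active = mean PP1 inhibition above a set limit taken from the earlier primary screen, cut at about 15% in these data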
PP5 inh counter – counter-screen for PP1 inhibitors: human PP5 phosphatase inhibition; shares compounds with PP1 counter; purified PP5c, OMFP fluorescence; inhibition, % at 6.7 µM; 4% of 1,900 active;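 active = mean PP5 inhibition over triplicate wells above about 9.5% taken from the earlier PP1 screen, limit read from the data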
The depositor's hits bear a star; . = not tested or not shown. Only some compounds are listed: those with a hit (about 2.3% of all), similar ones and a draw of the others.

SMILES	EBNA-1 inhibitor	PP1 counter	bovine MsrA act	ZTA DNA inh	MsrA inh	PP5 primary	PP1 inh confirm	PP5 inh counter
COc1ccc(S(=O)(=O)N2CCCC(C(=O)NCc3cccnc3)C2)cc1 (stereo unspecified)	9	0	-5	-8	-1	2	.	.
CCc1ccc2c(c1)C(NC(C)=O)C(=O)N2CCN1CCOCC1 (stereo unspecified)	-2	41*	-8	4	1	4	36*	-4
O=C(OCC(=O)N1CCCC1=O)C1COc2ccccc2O1 (stereo unspecified)	-7	0	-3	12	0	1	.	.
CCOc1ccc(CN2CCNC(=O)C2CC(=O)NCc2csc(C(C)C)n2)cc1 (stereo unspecified)	.	.	-12	.	1	.	.	.
O=C(Nc1nc(-c2ccc(-c3ccccc3)cc2)cs1)C1=COCCO1	8	21*	-8	-9	1	1	34*	-4
Cc1ccccc1Nc1nnc(SCc2nc3ccccc3c(=O)[nH]2)s1	-5	22*	.	-16	.	1	2	-8
NC(=O)CC(NC(=O)Cc1ccc(Br)cc1)c1ccc(NCCc2ccc(F)cc2)c([N+](=O)[O-])c1 (stereo unspecified)	-8	18*	2	-24	1	1	25*	-2
COc1ccc(C(=O)NCc2ccc(-c3nc4ccccc4s3)cc2)cc1	3	20*	-3	16	2	0	25*	-2
CCOc1cc(NC(=S)NCc2ccccc2)c(OCC)cc1NC(=O)C(C)C	-8	2	-3	4	0	2	.	.
O=C1CCCc2oc3c(cc(NS(=O)(=O)c4ccc5c6c(cccc46)C(=O)N5)c4ccccc43)c21	1	20*	-2	-17	1	4	11	5
O=C(NC(=S)NCCC1=CCCCC1)c1cncc(Br)c1	-22	1	-4	-13	-1	4	.	.
CN(Cc1cccs1)c1ncnc2sccc12	4	1	-2	-17	1	3	.	.
CCOC(=O)N/N=C/c1cc(OC)c(O)c(OC)c1	3	1	-9	14	0	-2	.	.
O=C(O)C1C2CCC(O2)C1C(=O)Nc1cnn(Cc2ccccc2)c1 (stereo unspecified)	12	24*	-3	16	-2	41*	7	18*
O=C(N/N=C/c1ccncc1)c1cccc(NC(=O)c2ccc(Cl)cc2)c1	9	31*	-6	20	0	1	12	-1
COc1cc(/C=N/NC(=O)c2ccccc2O)ccc1OCC(=O)Nc1ccccc1	0	18*	-5	5	1	3	16*	-8
COc1ccccc1C(=O)Nc1ccc(NC(=O)c2ccco2)cn1	3	-2	-1	-7	1	0	.	.
O=C(NC(C(=O)N/N=C/c1cccc2ccccc12)c1n[nH]c(=O)c2ccccc12)c1ccccc1 (stereo unspecified)	-5	5	1	-7	2	4	.	.
COc1ccccc1N1Cc2ccccc2C1	7	18*	-3	-34	3	3	24*	2
N#CCCN(C(=O)COC(=O)CCN=C1NS(=O)(=O)c2ccccc21)c1ccc(F)cc1	-4	39*	0	-2	-1	-1	-3	-2
COc1ccc2ccccc2c1CN1CCN(c2ncc(Cc3ccccc3)cn2)CC1	.	.	.	.	2	.	.	.
Cc1ccccc1Nc1nnc(SCC(=O)NC(=O)NCc2ccco2)s1	10	26*	0	8	0	1	7	-3
O=C(CC(NC(=O)c1ccccc1Cl)c1ccccc1)NCCc1ccc(Cl)cc1 (stereo unspecified)	7	19*	-2	-9	1	-2	6	-1
COCc1ccc(-c2ccc3c(c2)c(C#Cc2ccsc2)c(-c2cc(OC)cc(OC)c2)n3C)cc1	.	9	0	-5	-1	2	.	.
O=C(CN(Cc1cccs1)C(=O)CCC(=O)Nc1ccccn1)NCc1ccccc1	-16	-1	0	13	1	1	.	.
SMILES	EBNA-1 inhibitor	PP1 counter	bovine MsrA act	ZTA DNA inh	MsrA inh	PP5 primary	PP1 inh confirm	PP5 inh counter
COc1cccc(CNC(=O)N[C@@H](C)C(=O)O)c1	5	-6	-3	3	0	-2	.	.
Cc1c(/C=N/NC(=O)CNc2ccccc2)c2ccccn2c1C(=O)c1ccc(Cl)cc1	-5	21*	-10	2	0	5	6	0
COC(=O)Cc1nnn2c1[C@H](C)[C@@H](OC)c1cccc(Cl)c1-2	.	.	.	.	0	.	.	.
CCN(CC)CCOC(=O)c1ccc(NC(=O)CSc2nnc(-c3cccs3)n2CC)cc1	.	.	-2	.	-1	.	.	.
Cc1ccc(NC2c3ncccc3C(=O)N2c2ccccc2C)cc1C (stereo unspecified)	7	30*	-5	16	0	8	26*	1
CC(=O)c1ccc(NC(=S)NC(=O)/C=C/c2ccco2)cc1	-13	23*	-4	4	1	2	29*	-6
CC(C)(C)C(=O)Nc1ccc(C(=O)COC(=O)C2=COCCO2)cc1	.	.	-4	.	0	.	.	.
C[C@H]1CN([C@@H](C)CO)C(=O)c2cc(C#CCC3CCCC3)cnc2O[C@@H]1CN(C)C(=O)CC1CC1	.	.	-1	.	0	.	.	.
CC1CCN(CC(=O)Nc2cccc(C(=O)Nc3cccc(C(F)(F)F)c3)c2)CC1	1	0	1	-10	-2	8	.	.
CCOc1cc(/C=N/Nc2cc(C)nc(-n3nc(C)cc3C)n2)ccc1O	2	23*	-3	-8	2	2	22*	3
COc1ccccc1/C=C/C=N/n1c(-c2cc(-c3ccccc3)n[nH]2)n[nH]c1=S	1	22*	0	21	2	2	27*	3
Cc1cccc(NS(=O)(=O)c2cccc(C(=O)NCCCN3CCOCC3)c2)c1	10	-6	-2	11	1	0	.	.
CCOC(=O)C(C)Sc1nc(-c2ccccn2)ncc1OC (stereo unspecified)	5	13	-2	-6	-1	2	.	.
Cc1cccc(C(=O)NC(C(=O)Nc2nc(-c3ccccn3)cs2)C(C)C)c1 (stereo unspecified)	-15	21*	-2	-18	0	2	25*	-1
CCCCCCOc1ccc(/C(C)=N/NC2=NCCN2)cc1	-2	20*	-1	-2	-2	3	-1	-3
CCCC(=O)OC[C@H]1CN(C2CCCC2)S(=O)(=O)c2c(Oc3ccc(F)cc3OC)cccc2O1	.	.	.	.	0	.	.	.
COc1ccc(-n2c(COc3ccc(Cl)cc3)nnc2SCc2ccc(C#N)cc2)cc1	-5	20*	-3	5	0	5	5	6
CCCOc1cccc(C2/C(=C(/O)c3ccc(OC)cc3)C(=O)C(=O)N2CCN(C)C)c1 (stereo unspecified)	-10	6	-9	3	3	-2	.	.
CCOc1cc(/C=N/Nc2nc(C)cc(=O)[nH]2)ccc1O	-13	-2	-2	2	2	-1	.	.

Screens from PubChem.
